Only some compounds are listed: those with a hit (about 21% of all), similar ones and a draw of the others.
Shiga inhibitor: blocks Shiga toxin action in Vero cells | AID 2315 | Vero cells, Shiga toxin protein synthesis inhibition reporter | inhibition, % at 38.7 µM | 9.2% of 290,000 active; in the data active = inhibition mostly above about 28%, no sharp cut-off; inactive = mostly below about 43%; also: 0% is about no effect
HCMV inh: inhibitors of human cytomegalovirus; AID 1259415; HFF cells, HCMV-luciferase reporter, 72 h; stronger effect = lower value; activity change, negative = inhibition, % at 57.5 µM; 4.5% of 410,000 active; in the data active = activity change below about -60%; inconclusive = no clear call, values can overlap the other calls; inactive = above about -39%; also: % is scaled to controls: 0 for no effect and ±100 for the full control effect
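Steps: HFFs plated, 16 h 37C; compounds added; HCMV-luciferase added to MOI 1 PFU/cell; 72 h 37C; OneGlo reagent, 5 min room temperature; luminescence read, normalized to controls.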
Pf growth 48h: P. falciparum growth inhibition at 48 hours (one generation); P. falciparum luciferase growth in erythrocytes, 48 h; Potency, µM (highest dose often 28.7 µM), without a hit: at the top dose activity change, negative = inhibition, hits mostly inhibitors; 5.9% of 310,000 active; AID 504832; also: potency is read from the fitted curve at half-maximal effect; % is scaled to controls: 0 for no effect and ±100 for the full control effect
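Compounds are pin-transferred into medium, infected erythrocytes (2% hematocrit, 0.1% parasitemia final) are added, and plates sit one parasite generation at 37 C in 5% CO2. Detection reagent is then added and luminescence measured.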
HCV inhibitor: blocks hepatitis C virus; Huh7.5.1 HCVcc-Cre infection, luciferase reporter, 44 h; Potency, µM (highest dose often 41.8 µM), for inactives: top-dose activity change, negative = inhibition, most hits filed as inhibitors; 3.4% of 340,000 active; also: potency is read from the fitted curve at half-maximal effect; % is scaled to controls: 0 for no effect and ±100 for the full control effect
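Cells seeded at 1,000/well and cultured 4 h, then compounds added followed by HCVcc-Cre virus (~0.5 moi). After 44 h further culture, luciferase substrate was added, plates held 15 min at room temperature, and luminescence read for 15 sec.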
Pf growth 96h: P. falciparum growth inhibition at 96 hour, primary screen for plastid delayed-death inhibitors | P. falciparum luciferase reporter growth, 96 h | Potency, µM (titrated, usually from 28.7 µM), for the others: at the top dose activity change, negative = inhibition, most hits filed as inhibitors | 6.9% of 320,000 active | AID 504834; also: potency is read from the fitted curve at half-maximal effect; % is scaled to controls: 0 for no effect and ±100 for the full control effect
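Luminescence readout: decreased luciferase signal marks inhibited growth of reporter-expressing P. falciparum in infected red cells (2% hematocrit, 0.05% parasitemia final), exposed to compound two generations (96 h, 37 C, 5% CO2).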
Cycloheximide cs: affects cycloheximide protein synthesis inhibition readout, counter-screen; cell reporter, cycloheximide protein synthesis inhibition counterscreen; 12% of 300,000 active; max response, %; in the data active = max response mostly above about 13%, no sharp cut-off; inactive = mostly below about 14%; also: read at 38.3 µM for the half of the compounds with a filed dose; 0% is about no effect
* = called active by the depositor. Unless noted, calls follow the shape of the dose curve; as a rule, active = well fitted inhibition curve with a large enough effect; inconclusive = small, poorly fitted or top-dose-only effect, or another doubt; inactive = no such curve, though single readings can be large or run the other way.

For N/C(Cc1ccccc1)=N\OC(=O)c1cccc2ccccc12 the results were Shiga inhibitor 63.9*, HCMV inh 27.9, Pf growth 48h 3.29µM*, HCV inhibitor inconclusive, Pf growth 96h 4.65µM* and Cycloheximide cs 28.7*.
Cc1cc(CNC(=O)c2cc(COc3ccc(F)c(F)c3)on2)nn1C was read as Shiga inhibitor 63.7*, HCMV inh 10.3, Pf growth 48h 15.9%, Pf growth 96h inconclusive and Cycloheximide cs 46.4*.
Oc1c(C=Nc2ccc(Cl)cn2)sc2ccccc12 was read as Shiga inhibitor 14.0*, HCMV inh inconclusive, Pf growth 48h 200.9%, HCV inhibitor 9.3%, Pf growth 96h 12.1% and Cycloheximide cs 28.6*.
`Cc1cc(C)c2c(=O)cc(CSCC(=O)Nc3ccccc3Cl)[nH]c2c1` gave HCMV inh 17.9.
Screening COCCn1c(=NC(=O)/C=C/c2cccs2)sc2cc(NC(C)=O)ccc21 returned Shiga inhibitor -12.1, HCMV inh 45.5, Pf growth 48h inconclusive, HCV inhibitor -43.8%, Pf growth 96h 8.28µM* and Cycloheximide cs -0.5.
Screening O=C(NCc1ccccc1)N[C@H]1CC[C@@]23CCCN2C(=O)CCC[C@H]3C1Cc1ccccc1 (stereo partly specified) returned HCMV inh 1.0.
Screening C[C@@H]1COC(=O)O1 returned Shiga inhibitor 4.6 and Cycloheximide cs -0.9.
Screening CN(Cc1ccccc1)S(=O)(=O)c1ccc2[nH]cc(C(=O)NCC3CCCO3)c(=O)c2c1 (stereo unspecified) returned Shiga inhibitor 111.4, HCMV inh -107.1*, Pf growth 48h 73.2%, Pf growth 96h 0.928µM* and Cycloheximide cs 37.9.
Screening O=C(Nc1cc(-c2ccccc2)cs1)c1ccco1 returned HCMV inh -4.1, Pf growth 48h inconclusive, HCV inhibitor inconclusive and Pf growth 96h 2.33µM*.
Screening Cc1ccc(S(=O)(=O)NCCNc2ccc(Br)c(C)c2)cc1 returned HCMV inh -22.7 and HCV inhibitor -17.3%.
Screening Cc1c(C)n(Cc2ccccc2)c2ccc(C(=O)N3CCN(c4ccc(F)cc4)CC3)cc12 returned HCMV inh 0.0.
Screening O=C(N=Nc1c(O)n(C2OC(=O)c3ccccc32)c2ccccc12)c1ccco1 (stereo unspecified) returned Shiga inhibitor 1.1, Pf growth 48h 6.2%, Pf growth 96h -2.8% and Cycloheximide cs 6.8.
Cc1ccc2nc(Cl)c(/C=C/C(=O)c3ccco3)cc2c1 was read as Shiga inhibitor 80.9*, HCMV inh 167.5, Pf growth 48h 25.3%, HCV inhibitor -3.7%, Pf growth 96h 19.4% and Cycloheximide cs 57.3*.
Screening O=C(Nc1ccccc1N1CCN(c2ccccc2)CC1)C1CCCCC1 returned Shiga inhibitor -13.7, HCMV inh -24.2, Pf growth 48h 3.6%, HCV inhibitor 7.0%, Pf growth 96h inconclusive and Cycloheximide cs -2.0.
`O=C(NCc1cccnc1)c1nn(-c2ccc(Cl)cc2)nc1CO` gave HCMV inh 45.9.
CCOC(=O)c1cc(C)sc1NC(=O)CSc1nccn1C was read as Shiga inhibitor 110.5*, HCMV inh inconclusive, Pf growth 48h -3.3%, HCV inhibitor 12.6µM*, Pf growth 96h 20.4% and Cycloheximide cs 49.9*.
O=C(OCCN1CCOCC1)c1ccccc1Cl was read as HCMV inh 1.7 and HCV inhibitor 2.3%.
Screening CCc1ccc(OCCCOc2ccc(C=O)cc2)cc1 returned Shiga inhibitor 77.5, HCMV inh 19.9, HCV inhibitor -0.4%, Pf growth 96h -26.7% and Cycloheximide cs 19.0*.
`CCn1c(=NC(=O)c2ccco2)sc2cccc(F)c21` gave Shiga inhibitor 100.8*, HCMV inh 119.6, Pf growth 48h 33.8%, HCV inhibitor inconclusive, Pf growth 96h 44.5% and Cycloheximide cs 33.7*.

Compound activity as filed in PubChem.
